# Results from PubChem BioAssay AID1508600 (Functional Genomics Laboratory (NCATS/FGL), 2020).
# The campaign covered roughly 53,000 sequences. About 3,700 (7%) were called active. This is one part of a sample in which actives are shown more often than they occur.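 How the source made its calls: active means gene knockdowns whose robust z-score for IL-1 alpha signal is at least 2 or at most -2, so actives lie on both sides; inactive means the rest.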
# Experiment: Components of the Cytosolic LPS Sensing Pathway: Gene Identification via Genome-wide siRNA Screen
# Conditions: RAW264.7 macrophages, IL-1a HTRF, actives lie on both sides, screened at 100 nM (by protocol), cells primed 5 h with Pam3CSK4 first
# Description: Non-canonical inflammasome activation by cytosolic LPS is a critical component of the host response to Gram-negative bacterial infection, however we lack a comprehensive understanding of the cellular processes that control this pathway. Here we describe a genome-wide siRNA screen to identify genes regulating the mouse macrophage IL-1 alpha response to cytosolic LPS.
# RAW264.7 cells were maintained in complete DMEM media, comprising DMEM with 4.5 g/L glucose, 10% FBS (Gemini Bio-Products, West Sacramento, CA), 2 mM Glutamine (Lonza) and 20 mM HEPES (Lonza), hereafter complete DMEM.
# The RNAi screen was conducted in 384-well format using the Ambion Silencer Mouse Genome siRNA Library (#4391425), which consists of three unique, nonoverlapping, nonpooled siRNAs for each of 17,000 gene targets. siRNA reagents ([…]) were stamped into 384-well white flat-bottom microplates (Corning, 3570) using a Velocity11 VPrep liquid handling system (Agilent) integrated into a BioCel robotic platform (Agilent) in columns 1-22, leaving columns 23-24 empty for negative (Ambion, Negative control #1) and positive (mouse Casp4) controls, respectively. The median value of each plate's negative control column was used to normalize sample wells, and the positive control was used to assess transfection efficiency and assay performance.
# Lipofectamine RNAiMAX Transfection Reagent ([…]; Invitrogen) was added in […] serum-free, antibiotic-free media to plate wells using a Thermo Scientific Matrix WellMate and Microplate Stacker. Plates were incubated for 45 min at room temperature to allow for the sufficient formation of siRNA-lipid complexes. Cells were seeded at a density of 1x10^4 cells per well in 20 microL media containing 20% (vol/vol) FBS without antibiotics. The final concentration of siRNA in each well was 100 nM. Cells were cultured for 48h at 37 degrees C in 5% CO2 before addition of […] of TLR ligand Pam3CSK4 for 5 hours. The medium was then removed, replaced with […] growth media and cell were transfected with […] of LipidA and TransIT-TKO (Mirus) for 24 hour. At the end of the LipidA treatment, […] of supernatant was transferred to a 384 Greiner Bio-one non-binding low volume plate and […] of IL-1a HTRF reagent (Cisbio, 62MIL1APEH) was added and incubated at room temperature overnight. The plates were read on an EnVision plate reader (PerkinElmer). Cell viability was measured by adding 20ul Cell Titer Glo to the original plate and running a luminescence read on the EnVision. The quantified IL-1a signal for each siRNA gene-targeted well was divided by the median of the negative control wells and multiplied by 100 to achieve a negative control normalized value for each well/siRNA. This normalized value was then used to generate a robust z-score by first taking the log of each value and then by subtracting the median and dividing by the […].
row,Sequence,z-score
1,GGCUGAAGAUCACCAAGAATT against Neurl1a,-0.869 (inactive)
2,GGUGUCAGGAUUUUAUAACTT against Etfbkmt,-0.182 (inactive)
3,GGAUGUUUUCCCGACAAGATT against Angptl1,-1.27 (inactive)
4,GGACCUCACAAUGAGUAUGTT against Thtpa,1.23 (inactive)
5,GGAAAUCUGAAGAAUCAAGTT against Zup1,-0.621 (inactive)
6,GGAUUGGUUCAUGACCUGATT against Trim52,-0.814 (inactive)
7,CGAAAACUUCAUAGCUACATT against Hmg20a,-1.95 (inactive)
8,GGCUACAAAUCCAACUAUCTT against Ppp1r32,0.181 (inactive)
9,GGCGGCAAGCAACAACAAUTT against Ssbp1,0.155 (inactive)
10,GCAAGAGCUGAGUACUCUGTT against Ahsp,-0.522 (inactive)
11,GCUGAAUACAGUUGGUGCUTT against Nelfa,-0.259 (inactive)
12,GGCUUUCUUCAACCUGAGUTT against Duoxa1,-2.43 (active)
13,GGUCGAAAGAAUAAUUUGUTT against Cct6a,-0.628 (inactive)
14,GGAACGAAGUCUGAAACACTT against A730018C14Rik,-1.89 (inactive)
15,GGAUGUAUGCCAAAGAAUUTT against Fmo5,-0.0456 (inactive)
16,GGUUUCUGCCCAGAGUCUATT against 2010106E10Rik,-2.78 (active)
17,CCUAGUAAUCAGUUUGAAUTT against Ak4,1.17 (inactive)
18,CCCUUUAAUACAUACAGUUTT against Mesp2,1.14 (inactive)
19,GGUCAUAGGUACGUAUCCGTT against Siglech,-0.465 (inactive)
20,GCCUAAGAGUUUCAAUAAGTT against Tgtp1,-1.21 (inactive)
21,GCUAAUGUGGAGGACUCACTT against Chml,-0.574 (inactive)
22,GCUACGGAUGCUUUUCAAATT against Ube2i,-0.351 (inactive)
23,GGAUACGAUCCAGUGUGCCTT against Lyzl4,1.04 (inactive)

row,Sequence,z-score
1,GGAGGUGCGCUUCUUUAACTT against Chst5,0.24 (inactive)
2,GGGUUCAAAAGCCCAUAUUTT against Gm6787,0.206 (inactive)
3,GGAAGAUCAUAAUGGACAGTT against Pcsk9,6.01 (active)
4,GAGAUGUCCGAAAUGCCAATT against Smco4,1.73 (inactive)
5,CCCUGCUCUCACUUGUUUATT against Olfr643,-0.446 (inactive)
6,GCUGUUCGUGAGGAUAACCTT against Yipf1,1.2 (inactive)
7,CGGCGGUUUAAUGAAAAUATT against Cbfa2t2,-2.58 (active)
8,GGACUCUUUUGGACCUAAGTT against Hilpda,-1.24 (inactive)
9,GCUCAUCUCGAUUUGACUGTT against Cln3,-1.67 (inactive)
10,GCAUGAAUUGUGGAAGAGATT against Csnk1a1,2.71 (active)
11,GCUGCAUUCGGUUACCACUTT against Olfml2b,0.677 (inactive)
12,GAAGACUUCGUCCUAACAGTT against Ctsg,-0.195 (inactive)
13,GGUAUAGCGGUGCAUGUCATT against Bmp8a,-0.823 (inactive)
14,GGUUAGUCGACAGAAACAATT against Poteg,-1.11 (inactive)
15,GGACUAUUCUGAGAAUCCCTT against Olfr821,-1.69 (inactive)
16,GGCAUGGAGAGAAGAAAAGTT against Rassf7,-0.433 (inactive)
17,GGUAAUGCUGUGGAGUCUUTT against Wdr53,-2.59 (active)
18,GUGAACAACAUCCAAGCGATT against Dhrs7c,0.183 (inactive)
19,GGUUGUAACAAACAUACUCTT against Sstr4,2.99 (active)
20,GCUCCUGGUCUCAUUUACATT against Taf9b,-0.386 (inactive)
21,GCUACCUCUGACGACCAAGTT against Slc23a3,1.11 (inactive)
22,GGGACUGAAAUCUAUUUUGTT against Zfp217,2.16 (active)
23,CCUGCAUUUACUCAACUUGTT against Snrpe,-1.74 (inactive)

row,Sequence,z-score
1,GGACUCUUUUCUACGUGGATT against Klhl1,2.54 (active)
2,GCCAUGCCUUAAUCUUGGUTT against Cd300lf,0.0466 (inactive)
3,GGUGCAUUUUGUCUAUGAUTT against Lamp5,-2.04 (active)
4,GGAUGCAGAGAAGAAUCUGTT against Psmd6,-2.65 (active)
5,GGCAUGAUGCUGAUCAUUCTT against Olfr1100,-0.0763 (inactive)
6,GGACGCAAGUACAAAUUUATT against Tnxb,1.13 (inactive)
7,GGAUGAUCAUUCUAGCUGUTT against Hormad1,0.836 (inactive)
8,GGCUUGCAUAUCUAUUGGATT against Map2k6,2.61 (active)
9,GCAAGACACUUGAUAACUCTT against Znrd1as,2.34 (active)
10,GGCUGUGUCAUCACCAUCUTT against Acot7,-1.31 (inactive)
11,CGUGAUGAAUGAGAAUAACTT against Maea,0.584 (inactive)
12,GGAAUUCCCAAAACUACUGTT against Tbck,-1.28 (inactive)
13,CUUGGUGGAUGAAAGAUUCTT against Tdpoz2,-0.776 (inactive)
14,GGACAAGUUUGACUGUUACTT against Als2cl,0.158 (inactive)
15,GGUGACCUUACCUAAUGUATT against Mettl18,0.578 (inactive)
16,GGAACAAGGAUGUAAAAUUTT against Olfr1090,-0.751 (inactive)
17,GGUCUGCUGUUGAUCGUUCTT against Sct,1.72 (inactive)
18,GGGAAAAGAAAGUACCUACTT against Zcchc10,2.26 (active)
19,GGGCUGUAUUUCUUUACCCTT against Mrgprb2,0.508 (inactive)
20,GUUCCUGUUCCACUACUGCTT against Sts,-2.32 (active)
21,GGCAUACCGGAAACUUGCCTT against Dnajb13,-0.266 (inactive)
22,GGCGACAUAUUUUUCAAACTT against Fmn1,-0.506 (inactive)
23,CCCAGAAGAGGUUACAUUUTT against Cd200r4,0.0312 (inactive)
